The results in this text go back to article PMC7862700, “An all-to-all approach to the identification of sequence-specific readers for epigenetic DNA modifications on cytosine”.

What all share (experiment): DAPPL (digital affinity profiling via proximity ligation, sequencing); 10 mM Tris-HCl pH 7.5, 50 mM NaCl, 1 mM DTT, 4% glycerol, room temperature, 30 min; GST-TFs on glutathione beads, 16-mer random dsDNA library, 0.1% formaldehyde crosslink after washing; high values mean tight binding
In one assay the target is T1, FLI1 (Homo sapiens, UniProt Q01543 1-452).
T1 sequence: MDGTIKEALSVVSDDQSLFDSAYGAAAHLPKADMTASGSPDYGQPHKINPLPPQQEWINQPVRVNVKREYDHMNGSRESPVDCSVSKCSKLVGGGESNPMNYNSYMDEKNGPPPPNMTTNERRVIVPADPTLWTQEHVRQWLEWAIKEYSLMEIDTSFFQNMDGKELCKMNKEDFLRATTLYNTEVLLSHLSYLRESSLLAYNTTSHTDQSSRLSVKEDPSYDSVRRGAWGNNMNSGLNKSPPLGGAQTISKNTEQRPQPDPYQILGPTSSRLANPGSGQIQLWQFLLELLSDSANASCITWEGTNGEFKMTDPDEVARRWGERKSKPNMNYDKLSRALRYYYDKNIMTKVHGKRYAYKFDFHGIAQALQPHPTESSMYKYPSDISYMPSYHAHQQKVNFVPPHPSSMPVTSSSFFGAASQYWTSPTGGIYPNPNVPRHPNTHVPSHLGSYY
The note with it: protein: recombinant; tags: N-terminal GST; dsDNA, one strand shown. An outline of the steps: (§1)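 The binding signal reported is, for every hexamer, its read frequency for a factor over its read frequency for the tag-only sample. Reads came from pools of yeast-expressed, GST-fused human transcription factors on glutathione beads, barcoded with DNA and mixed with that sample, which were incubated with 200 nmole of a random double-stranded 16-mer DNA library in Tris/NaCl/DTT/glycerol buffer at room temperature for 30 min. After washing, the pools were crosslinked with 0.1% formaldehyde, proximity-ligated with BsaI/T4 ligase for 1 h at 37 °C, PCR-amplified and sequenced on an Illumina NextSeq500.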

The target of a further assay is T2, ELK1 (Homo sapiens, UniProt P19419 1-428).
T2 sequence: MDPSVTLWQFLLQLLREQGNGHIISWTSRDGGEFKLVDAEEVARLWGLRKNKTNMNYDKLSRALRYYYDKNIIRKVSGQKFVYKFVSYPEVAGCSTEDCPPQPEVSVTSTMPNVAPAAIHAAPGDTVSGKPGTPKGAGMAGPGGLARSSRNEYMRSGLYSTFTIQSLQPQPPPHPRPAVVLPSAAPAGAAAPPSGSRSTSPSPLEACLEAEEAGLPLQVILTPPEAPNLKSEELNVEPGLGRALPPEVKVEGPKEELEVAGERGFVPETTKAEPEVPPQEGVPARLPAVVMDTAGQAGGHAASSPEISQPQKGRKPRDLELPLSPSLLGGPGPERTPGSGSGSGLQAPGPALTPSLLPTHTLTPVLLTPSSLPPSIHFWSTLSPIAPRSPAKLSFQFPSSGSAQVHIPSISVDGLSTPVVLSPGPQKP
The note with it: protein: recombinant; tags: N-terminal GST; dsDNA, one strand shown. In a few lines:
as §1

The target in another assay is T3, GABPA (Homo sapiens, UniProt Q06546 1-454).
T3 sequence: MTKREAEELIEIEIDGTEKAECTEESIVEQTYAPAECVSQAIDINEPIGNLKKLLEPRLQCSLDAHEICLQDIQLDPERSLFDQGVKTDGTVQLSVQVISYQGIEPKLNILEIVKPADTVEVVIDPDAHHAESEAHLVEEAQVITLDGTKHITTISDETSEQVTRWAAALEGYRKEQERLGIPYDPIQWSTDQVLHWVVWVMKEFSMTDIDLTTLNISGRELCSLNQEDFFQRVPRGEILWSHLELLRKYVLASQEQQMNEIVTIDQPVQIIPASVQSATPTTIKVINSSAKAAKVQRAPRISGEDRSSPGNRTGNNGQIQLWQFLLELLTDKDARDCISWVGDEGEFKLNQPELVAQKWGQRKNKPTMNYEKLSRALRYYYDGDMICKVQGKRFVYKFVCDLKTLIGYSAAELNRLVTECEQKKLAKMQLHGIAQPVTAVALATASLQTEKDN
The settings on record: protein: recombinant; tags: N-terminal GST; dsDNA, one strand shown. An outline of the steps:
as §1

Another assay concerns the target T4, ERG (Homo sapiens, UniProt P11308 1-479).
T4 sequence: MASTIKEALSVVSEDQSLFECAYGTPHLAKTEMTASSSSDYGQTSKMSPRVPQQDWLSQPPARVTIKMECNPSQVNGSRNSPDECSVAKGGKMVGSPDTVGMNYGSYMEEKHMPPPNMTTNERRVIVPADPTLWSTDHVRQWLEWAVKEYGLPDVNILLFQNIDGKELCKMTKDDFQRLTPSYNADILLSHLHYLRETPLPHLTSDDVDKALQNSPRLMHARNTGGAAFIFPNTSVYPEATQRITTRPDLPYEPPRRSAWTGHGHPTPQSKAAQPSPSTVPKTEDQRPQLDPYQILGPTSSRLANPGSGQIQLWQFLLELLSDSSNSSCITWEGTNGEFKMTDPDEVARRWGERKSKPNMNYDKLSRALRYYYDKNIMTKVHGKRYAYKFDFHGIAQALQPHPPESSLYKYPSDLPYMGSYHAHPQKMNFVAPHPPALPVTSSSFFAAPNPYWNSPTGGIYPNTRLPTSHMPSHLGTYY
The settings on record: protein: recombinant; tags: N-terminal GST; dsDNA, one strand shown. In a few lines:
as §1

For the next assay, the target named is ELF1 (Homo sapiens, UniProt P32519 1-619). The settings on record: protein: recombinant; tags: N-terminal GST; dsDNA, one strand shown. In a few lines:
as §1

A further assay has as its target T5, EHF (Homo sapiens, UniProt Q9NZC4 1-300).
T5 sequence: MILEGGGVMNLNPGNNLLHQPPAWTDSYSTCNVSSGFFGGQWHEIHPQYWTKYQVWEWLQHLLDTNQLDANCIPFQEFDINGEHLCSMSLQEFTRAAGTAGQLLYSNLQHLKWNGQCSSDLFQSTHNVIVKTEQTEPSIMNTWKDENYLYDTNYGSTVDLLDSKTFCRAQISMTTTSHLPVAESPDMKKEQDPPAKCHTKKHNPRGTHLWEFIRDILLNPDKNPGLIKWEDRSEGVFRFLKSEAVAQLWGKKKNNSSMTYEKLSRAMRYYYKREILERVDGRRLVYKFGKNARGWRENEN
The note with it: protein: recombinant; tags: N-terminal GST; dsDNA, one strand shown. In a few lines:
as §1

Another assay has as its target SPI1 (Homo sapiens, UniProt P17947 1-270). The settings on record: protein: recombinant; tags: N-terminal GST; dsDNA, one strand shown. An outline of the steps: as §1
Another assay has as its target SPIB (Homo sapiens, UniProt Q01892 1-262). The note with it: protein: recombinant; tags: N-terminal GST; dsDNA, one strand shown. An outline of the steps:
as §1

The target of another assay is T6, ELK3 (Homo sapiens, UniProt P41970 1-407).
T6 sequence: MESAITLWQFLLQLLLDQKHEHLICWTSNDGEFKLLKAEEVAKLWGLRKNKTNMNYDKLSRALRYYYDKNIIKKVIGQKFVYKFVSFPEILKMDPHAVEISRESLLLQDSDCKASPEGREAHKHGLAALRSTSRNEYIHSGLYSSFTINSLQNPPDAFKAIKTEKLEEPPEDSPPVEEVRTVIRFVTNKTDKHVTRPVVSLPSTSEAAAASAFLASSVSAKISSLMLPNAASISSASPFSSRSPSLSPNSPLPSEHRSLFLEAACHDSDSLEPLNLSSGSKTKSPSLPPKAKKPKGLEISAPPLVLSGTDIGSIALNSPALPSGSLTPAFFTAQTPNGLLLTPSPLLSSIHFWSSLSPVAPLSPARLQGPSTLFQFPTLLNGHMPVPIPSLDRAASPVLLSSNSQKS
The note with it: protein: recombinant; tags: N-terminal GST; dsDNA, one strand shown. In a few lines: as §1

In the next assay the target is T7, FEV (Homo sapiens, UniProt Q99581 1-238).
T7 sequence: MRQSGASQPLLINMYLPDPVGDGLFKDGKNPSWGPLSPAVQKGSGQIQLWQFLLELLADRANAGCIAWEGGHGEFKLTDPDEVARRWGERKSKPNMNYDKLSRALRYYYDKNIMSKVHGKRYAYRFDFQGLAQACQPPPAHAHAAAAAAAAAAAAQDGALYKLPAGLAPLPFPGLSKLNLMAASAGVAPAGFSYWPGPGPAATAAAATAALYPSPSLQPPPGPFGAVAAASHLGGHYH
The note with it: protein: recombinant; tags: N-terminal GST; dsDNA, one strand shown. An outline of the steps: as §1

A further assay concerns the target ETV5 (Homo sapiens, UniProt P41161 1-510). The settings on record: protein: recombinant; tags: N-terminal GST; dsDNA, one strand shown. In a few lines:
as §1

In another assay the target is HSF1 (Homo sapiens, UniProt Q00613 1-529). The settings on record: protein: recombinant; tags: N-terminal GST; chain copies: 3; dsDNA, one strand shown. An outline of the steps: as §1
Sequence of HSF1 (Q00613 whole entry): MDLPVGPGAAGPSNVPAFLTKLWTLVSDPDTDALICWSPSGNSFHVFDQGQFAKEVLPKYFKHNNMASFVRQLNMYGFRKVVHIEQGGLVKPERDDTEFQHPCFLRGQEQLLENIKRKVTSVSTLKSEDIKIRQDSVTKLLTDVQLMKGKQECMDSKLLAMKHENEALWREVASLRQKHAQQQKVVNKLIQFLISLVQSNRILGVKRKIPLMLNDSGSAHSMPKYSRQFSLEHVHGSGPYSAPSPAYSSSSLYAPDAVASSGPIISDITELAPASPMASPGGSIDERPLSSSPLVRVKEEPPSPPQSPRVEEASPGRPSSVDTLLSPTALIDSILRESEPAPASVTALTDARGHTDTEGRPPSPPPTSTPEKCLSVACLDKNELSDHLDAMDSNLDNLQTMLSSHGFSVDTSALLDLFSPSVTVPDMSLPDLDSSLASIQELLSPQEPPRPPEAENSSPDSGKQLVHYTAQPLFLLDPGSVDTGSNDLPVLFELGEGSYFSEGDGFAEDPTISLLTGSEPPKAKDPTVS
The target of another assay is T8, SPIC (Homo sapiens, UniProt Q8N5J4 1-248).
T8 sequence: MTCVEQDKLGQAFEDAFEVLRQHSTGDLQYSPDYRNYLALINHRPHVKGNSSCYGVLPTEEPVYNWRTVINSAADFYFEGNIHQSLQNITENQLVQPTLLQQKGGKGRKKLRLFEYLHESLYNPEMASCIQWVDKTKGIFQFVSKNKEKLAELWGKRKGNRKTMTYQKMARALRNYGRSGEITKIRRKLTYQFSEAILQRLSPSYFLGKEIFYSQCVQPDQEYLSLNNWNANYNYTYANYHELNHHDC
The note with it: protein: recombinant; tags: N-terminal GST; dsDNA, one strand shown. In a few lines:
as §1

In another assay the target is ELF4 (Homo sapiens, UniProt Q99607 1-663). The settings on record: protein: recombinant; tags: N-terminal GST; dsDNA, one strand shown. An outline of the steps: as §1
Sequence of ELF4 (Q99607 whole entry): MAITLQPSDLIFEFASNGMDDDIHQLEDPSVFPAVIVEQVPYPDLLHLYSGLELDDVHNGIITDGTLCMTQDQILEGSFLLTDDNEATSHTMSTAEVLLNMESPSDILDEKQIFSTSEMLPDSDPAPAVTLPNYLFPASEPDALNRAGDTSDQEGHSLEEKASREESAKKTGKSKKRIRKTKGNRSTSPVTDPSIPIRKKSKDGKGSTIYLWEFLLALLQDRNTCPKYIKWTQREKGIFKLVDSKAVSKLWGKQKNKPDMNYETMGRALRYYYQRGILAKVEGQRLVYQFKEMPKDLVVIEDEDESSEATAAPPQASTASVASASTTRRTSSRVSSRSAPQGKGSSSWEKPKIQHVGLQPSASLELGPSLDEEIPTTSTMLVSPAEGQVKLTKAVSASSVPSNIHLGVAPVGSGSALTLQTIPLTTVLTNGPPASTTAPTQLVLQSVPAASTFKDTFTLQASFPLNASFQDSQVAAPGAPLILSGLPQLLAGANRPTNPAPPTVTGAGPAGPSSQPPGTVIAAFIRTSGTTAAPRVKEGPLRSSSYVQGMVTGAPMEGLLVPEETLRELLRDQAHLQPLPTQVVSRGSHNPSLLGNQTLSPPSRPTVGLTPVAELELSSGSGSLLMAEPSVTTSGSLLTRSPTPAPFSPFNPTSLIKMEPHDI
The target of a further assay is T9, ELK4 (Homo sapiens, UniProt P28324-2 1-405).
T9 sequence: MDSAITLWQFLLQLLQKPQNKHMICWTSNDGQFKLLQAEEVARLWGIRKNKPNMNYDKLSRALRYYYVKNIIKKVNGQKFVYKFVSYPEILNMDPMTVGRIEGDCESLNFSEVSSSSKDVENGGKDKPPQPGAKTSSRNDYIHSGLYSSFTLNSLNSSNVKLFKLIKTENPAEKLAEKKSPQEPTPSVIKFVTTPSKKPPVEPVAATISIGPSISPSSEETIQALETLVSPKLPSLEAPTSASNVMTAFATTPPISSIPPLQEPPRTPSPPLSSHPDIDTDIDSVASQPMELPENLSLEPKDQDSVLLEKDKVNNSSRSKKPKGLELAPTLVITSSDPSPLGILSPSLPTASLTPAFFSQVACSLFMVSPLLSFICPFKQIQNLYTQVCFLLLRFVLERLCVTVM
The settings on record: protein: recombinant; tags: N-terminal GST; dsDNA, one strand shown. An outline of the steps: as §1

In the next assay the target is T10, ETV2 (Homo sapiens, UniProt O00321 1-342).
T10 sequence: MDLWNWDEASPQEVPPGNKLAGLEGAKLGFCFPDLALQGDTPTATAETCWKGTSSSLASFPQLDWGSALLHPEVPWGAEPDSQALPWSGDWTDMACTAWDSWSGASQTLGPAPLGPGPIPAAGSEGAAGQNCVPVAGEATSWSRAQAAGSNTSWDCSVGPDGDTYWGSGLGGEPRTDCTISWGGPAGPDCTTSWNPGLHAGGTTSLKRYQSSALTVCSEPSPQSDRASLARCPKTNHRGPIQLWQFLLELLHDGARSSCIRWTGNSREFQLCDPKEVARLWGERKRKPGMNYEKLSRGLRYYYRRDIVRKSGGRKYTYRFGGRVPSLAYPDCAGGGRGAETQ
The note with it: protein: recombinant; tags: N-terminal GST; dsDNA, one strand shown. An outline of the steps: as §1

The target of the next assay is CRX (Homo sapiens, UniProt O43186 1-299). The settings on record: protein: recombinant; tags: N-terminal GST; dsDNA, one strand shown. In a few lines:
as §1

The target in a further assay is ETV1 (Homo sapiens, UniProt P50549 1-477). The note with it: protein: recombinant; tags: N-terminal GST; dsDNA, one strand shown. An outline of the steps: as §1
Sequence of ETV1 (P50549 whole entry): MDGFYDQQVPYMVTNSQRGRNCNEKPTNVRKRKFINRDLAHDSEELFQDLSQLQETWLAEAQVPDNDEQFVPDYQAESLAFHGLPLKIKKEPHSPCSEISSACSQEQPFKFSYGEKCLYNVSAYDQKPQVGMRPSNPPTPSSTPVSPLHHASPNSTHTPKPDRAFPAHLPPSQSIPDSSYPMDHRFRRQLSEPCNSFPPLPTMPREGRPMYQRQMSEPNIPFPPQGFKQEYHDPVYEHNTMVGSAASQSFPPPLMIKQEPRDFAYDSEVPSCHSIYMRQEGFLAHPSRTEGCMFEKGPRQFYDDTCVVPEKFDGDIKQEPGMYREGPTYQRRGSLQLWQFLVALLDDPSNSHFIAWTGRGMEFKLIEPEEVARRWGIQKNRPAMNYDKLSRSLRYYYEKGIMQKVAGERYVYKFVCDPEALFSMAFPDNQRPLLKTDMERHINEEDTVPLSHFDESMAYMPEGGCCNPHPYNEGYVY

Sequence of ELF1 (P32519 whole entry): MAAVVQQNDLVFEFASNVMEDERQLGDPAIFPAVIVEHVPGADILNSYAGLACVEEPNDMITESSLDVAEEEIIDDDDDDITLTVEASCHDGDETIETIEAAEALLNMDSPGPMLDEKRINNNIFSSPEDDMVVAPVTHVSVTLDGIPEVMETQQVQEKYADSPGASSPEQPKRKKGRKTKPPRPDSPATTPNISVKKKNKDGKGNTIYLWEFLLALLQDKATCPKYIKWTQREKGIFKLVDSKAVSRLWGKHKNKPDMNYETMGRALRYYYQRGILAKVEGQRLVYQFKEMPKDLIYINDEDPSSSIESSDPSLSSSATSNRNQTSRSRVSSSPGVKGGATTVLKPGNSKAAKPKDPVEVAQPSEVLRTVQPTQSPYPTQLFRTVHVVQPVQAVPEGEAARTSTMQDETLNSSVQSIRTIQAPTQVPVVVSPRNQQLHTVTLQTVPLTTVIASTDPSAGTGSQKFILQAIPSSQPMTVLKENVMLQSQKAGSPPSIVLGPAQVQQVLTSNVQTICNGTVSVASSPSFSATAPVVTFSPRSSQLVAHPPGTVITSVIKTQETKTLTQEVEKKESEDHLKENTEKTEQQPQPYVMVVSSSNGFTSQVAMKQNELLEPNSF
Sequence of CRX (O43186 whole entry): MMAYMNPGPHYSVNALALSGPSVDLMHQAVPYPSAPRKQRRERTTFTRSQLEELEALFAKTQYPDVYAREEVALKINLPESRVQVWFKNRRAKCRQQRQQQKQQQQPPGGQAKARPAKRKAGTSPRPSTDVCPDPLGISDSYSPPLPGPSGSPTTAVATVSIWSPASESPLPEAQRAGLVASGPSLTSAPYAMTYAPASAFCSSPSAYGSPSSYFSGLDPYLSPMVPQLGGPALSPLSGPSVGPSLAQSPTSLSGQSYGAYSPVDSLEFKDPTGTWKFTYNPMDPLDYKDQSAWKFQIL
Sequence of ETV5 (P41161 whole entry): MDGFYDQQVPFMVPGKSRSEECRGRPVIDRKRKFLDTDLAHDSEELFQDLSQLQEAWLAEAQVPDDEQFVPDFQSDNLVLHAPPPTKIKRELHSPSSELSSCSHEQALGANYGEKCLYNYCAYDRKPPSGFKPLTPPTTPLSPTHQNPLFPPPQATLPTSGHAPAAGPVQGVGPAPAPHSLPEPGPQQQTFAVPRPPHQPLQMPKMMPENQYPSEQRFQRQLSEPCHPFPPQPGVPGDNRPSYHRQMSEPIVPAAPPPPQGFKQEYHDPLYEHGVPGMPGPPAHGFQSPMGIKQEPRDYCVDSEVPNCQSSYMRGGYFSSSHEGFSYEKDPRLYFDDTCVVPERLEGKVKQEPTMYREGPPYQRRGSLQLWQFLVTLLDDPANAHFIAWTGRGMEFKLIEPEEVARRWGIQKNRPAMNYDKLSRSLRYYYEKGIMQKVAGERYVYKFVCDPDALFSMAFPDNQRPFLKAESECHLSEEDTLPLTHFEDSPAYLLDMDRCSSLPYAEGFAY
Sequence of SPIB (Q01892 whole entry): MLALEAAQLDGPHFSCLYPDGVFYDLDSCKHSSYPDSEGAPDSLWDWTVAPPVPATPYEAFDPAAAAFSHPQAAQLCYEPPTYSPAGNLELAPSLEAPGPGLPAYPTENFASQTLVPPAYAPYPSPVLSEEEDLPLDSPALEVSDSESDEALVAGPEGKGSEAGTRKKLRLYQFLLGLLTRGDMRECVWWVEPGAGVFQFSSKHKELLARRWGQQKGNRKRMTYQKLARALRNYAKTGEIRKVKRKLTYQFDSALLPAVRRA

As for TGATTT, the binding signal with FLI1 was 1.29 fold enrichment (6-mer frequency, TF over GST control); with ELK1, 1.2 fold enrichment (6-mer frequency, TF over GST control); with GABPA, 1.33 fold enrichment (6-mer frequency, TF over GST control); with ERG, 1.35 fold enrichment (6-mer frequency, TF over GST control); with ELF1, 1.23 fold enrichment (6-mer frequency, TF over GST control); with EHF, 1.18 fold enrichment (6-mer frequency, TF over GST control). The binding signal was 1.21 fold enrichment (6-mer frequency, TF over GST control) with SPI1; 1.23 fold enrichment (6-mer frequency, TF over GST control) with SPIB; 1.11 fold enrichment (6-mer frequency, TF over GST control) with ELK3; 1.26 fold enrichment (6-mer frequency, TF over GST control) with FEV; 1.27 fold enrichment (6-mer frequency, TF over GST control) with ETV5; 1.27 fold enrichment (6-mer frequency, TF over GST control) in the assay with HSF1. The binding signal is 1.39 fold enrichment (6-mer frequency, TF over GST control) in the assay with SPIC; 1.23 fold enrichment (6-mer frequency, TF over GST control) with ELF4; 1.2 fold enrichment (6-mer frequency, TF over GST control) with ELK4; 1.29 fold enrichment (6-mer frequency, TF over GST control) with ETV2; 1.35 fold enrichment (6-mer frequency, TF over GST control) with CRX; 1.31 fold enrichment (6-mer frequency, TF over GST control) with ETV1.
